Data as given in PubChem BioAssay.
The source made the active and inactive calls. Rule as the data show it, unless noted: active = inhibition above about 25%; inactive = the rest.

Experiments:
[1] = biological target: Nuclear receptor coactivator 3 (Homo sapiens) (UniProt Q9Y6Q9); experiment: SRC3 coactivator transcriptional activity inhibitors, confirmation, cell-based, luminescence, quadruplicate (AID 588792;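 active = mean inhibition over 43.08%, the solvent-only control mean plus 3 SD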;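 also: 0% = DMSO treated cells and 100% = gossypol at 36 µM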); settings: HEK293 GAL4-SRC3 luciferase reporter, at 3.6 µM, stronger effect = higher value
Chain of Nuclear receptor coactivator 3 (Homo sapiens) (Q9Y6Q9 whole entry, looked up, the tested form may be a part): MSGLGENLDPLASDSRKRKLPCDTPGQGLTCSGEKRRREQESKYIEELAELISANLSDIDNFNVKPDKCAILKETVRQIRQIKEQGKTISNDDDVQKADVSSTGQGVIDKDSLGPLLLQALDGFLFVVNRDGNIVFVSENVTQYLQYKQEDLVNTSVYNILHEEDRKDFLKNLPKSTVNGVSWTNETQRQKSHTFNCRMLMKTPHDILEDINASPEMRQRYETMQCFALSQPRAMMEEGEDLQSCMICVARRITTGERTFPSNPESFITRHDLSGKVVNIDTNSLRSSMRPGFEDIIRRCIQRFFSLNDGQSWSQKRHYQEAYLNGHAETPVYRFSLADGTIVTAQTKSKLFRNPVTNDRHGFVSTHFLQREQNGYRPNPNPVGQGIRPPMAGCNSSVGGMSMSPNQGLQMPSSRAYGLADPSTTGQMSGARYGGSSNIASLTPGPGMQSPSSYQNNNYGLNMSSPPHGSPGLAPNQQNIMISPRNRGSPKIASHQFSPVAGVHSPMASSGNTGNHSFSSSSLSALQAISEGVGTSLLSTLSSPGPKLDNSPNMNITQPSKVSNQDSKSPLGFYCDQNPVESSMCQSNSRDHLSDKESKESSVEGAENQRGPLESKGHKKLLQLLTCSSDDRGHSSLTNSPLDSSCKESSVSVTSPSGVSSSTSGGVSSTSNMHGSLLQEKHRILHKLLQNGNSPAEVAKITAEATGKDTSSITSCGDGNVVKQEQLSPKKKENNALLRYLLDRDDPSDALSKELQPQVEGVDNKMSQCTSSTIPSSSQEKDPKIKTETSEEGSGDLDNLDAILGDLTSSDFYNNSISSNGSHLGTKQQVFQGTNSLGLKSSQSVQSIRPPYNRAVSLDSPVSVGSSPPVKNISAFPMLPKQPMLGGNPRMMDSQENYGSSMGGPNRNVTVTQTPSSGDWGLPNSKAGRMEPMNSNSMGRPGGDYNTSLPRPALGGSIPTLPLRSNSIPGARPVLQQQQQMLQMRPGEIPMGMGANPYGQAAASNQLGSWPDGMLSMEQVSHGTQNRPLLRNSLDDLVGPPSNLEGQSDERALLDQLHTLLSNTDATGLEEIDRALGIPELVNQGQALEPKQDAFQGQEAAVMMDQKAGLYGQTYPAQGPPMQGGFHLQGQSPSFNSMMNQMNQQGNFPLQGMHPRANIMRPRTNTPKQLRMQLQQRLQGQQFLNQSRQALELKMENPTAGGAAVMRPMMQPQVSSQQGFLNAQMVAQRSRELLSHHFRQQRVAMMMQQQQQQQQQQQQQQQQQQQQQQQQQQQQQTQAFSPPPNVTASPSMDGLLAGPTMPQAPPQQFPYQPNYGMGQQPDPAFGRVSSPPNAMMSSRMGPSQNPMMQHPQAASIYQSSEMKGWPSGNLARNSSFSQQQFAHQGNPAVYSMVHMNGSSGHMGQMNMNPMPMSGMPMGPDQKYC

[2] = test system: transactivating tegument protein VP16 (Human herpesvirus 1), Gal4-VP16 luciferase reporter; experiment: VP16 transactivation inhibitors, counter-screen for SRC3 inhibitor project, cell-based, luminescence, high throughput (AID 588794; in the data active = inhibition above about 30%); settings: mammalian cells, VP16-driven luciferase reporter luminescence; at 3.6 µM; stronger effect = higher value
[3] = biological target: Nuclear receptor coactivator 1 (Homo sapiens) (UniProt Q15788); experiment: SRC1 coactivator transcriptional activity inhibitors, confirmation, cell-based, luminescence, quadruplicate (AID 588820;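 active = mean inhibition above 46.68%, the untreated control wells mean plus 3 SD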;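 also: 0% = DMSO wells and 100% = gossypol 36 µM treated wells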); settings: HEK293 GAL4-SRC1 luciferase reporter, at 3.6 µM, stronger effect = higher value
Chain of Nuclear receptor coactivator 1 (Homo sapiens) (Q15788 whole entry, looked up, the tested form may be a part): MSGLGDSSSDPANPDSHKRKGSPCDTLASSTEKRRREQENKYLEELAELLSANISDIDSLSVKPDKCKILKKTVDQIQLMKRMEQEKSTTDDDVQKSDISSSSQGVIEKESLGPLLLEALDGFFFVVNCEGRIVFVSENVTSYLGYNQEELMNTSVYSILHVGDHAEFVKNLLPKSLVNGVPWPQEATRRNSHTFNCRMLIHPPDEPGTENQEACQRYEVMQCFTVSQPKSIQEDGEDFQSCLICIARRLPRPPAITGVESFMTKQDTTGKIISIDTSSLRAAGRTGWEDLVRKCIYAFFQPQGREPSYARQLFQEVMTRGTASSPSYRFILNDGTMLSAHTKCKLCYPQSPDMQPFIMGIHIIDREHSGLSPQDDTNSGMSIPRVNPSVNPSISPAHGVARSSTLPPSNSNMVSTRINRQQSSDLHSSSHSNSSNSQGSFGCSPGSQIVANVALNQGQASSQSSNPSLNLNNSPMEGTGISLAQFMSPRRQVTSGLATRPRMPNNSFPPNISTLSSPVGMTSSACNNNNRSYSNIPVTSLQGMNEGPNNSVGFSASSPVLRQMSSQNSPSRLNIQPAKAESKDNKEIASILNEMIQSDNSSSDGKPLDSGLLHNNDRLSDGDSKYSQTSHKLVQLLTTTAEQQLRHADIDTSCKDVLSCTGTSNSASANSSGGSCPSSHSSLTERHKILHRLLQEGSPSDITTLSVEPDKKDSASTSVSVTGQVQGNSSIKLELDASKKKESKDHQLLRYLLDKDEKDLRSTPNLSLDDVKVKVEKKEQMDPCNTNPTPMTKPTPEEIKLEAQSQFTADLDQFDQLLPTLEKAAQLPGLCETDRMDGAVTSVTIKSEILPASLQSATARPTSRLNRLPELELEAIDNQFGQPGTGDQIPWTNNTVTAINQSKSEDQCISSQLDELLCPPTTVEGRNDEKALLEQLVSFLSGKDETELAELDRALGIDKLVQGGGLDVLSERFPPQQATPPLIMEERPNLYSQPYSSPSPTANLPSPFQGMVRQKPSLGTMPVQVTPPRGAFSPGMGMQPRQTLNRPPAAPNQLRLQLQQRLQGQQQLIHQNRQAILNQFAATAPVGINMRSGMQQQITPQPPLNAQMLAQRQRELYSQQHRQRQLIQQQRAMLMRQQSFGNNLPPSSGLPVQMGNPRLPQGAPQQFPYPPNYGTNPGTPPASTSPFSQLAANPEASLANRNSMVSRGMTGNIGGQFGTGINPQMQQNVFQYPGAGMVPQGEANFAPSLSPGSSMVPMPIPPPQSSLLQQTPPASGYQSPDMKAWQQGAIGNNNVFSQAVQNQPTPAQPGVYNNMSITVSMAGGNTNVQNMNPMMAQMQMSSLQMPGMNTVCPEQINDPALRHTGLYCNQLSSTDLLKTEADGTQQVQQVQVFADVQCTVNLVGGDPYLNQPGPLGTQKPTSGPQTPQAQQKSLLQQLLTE

[4] = VP16 transactivation inhibitors, counter-screen for SRC1 inhibitor project, cell-based, luminescence, high throughput (AID 588824); settings: cell-based VP16 transactivation luciferase luminescence; at 3.6 µM; stronger effect = higher value
[5] = test system: transactivating tegument protein VP16 (Human herpesvirus 1); experiment: VP16 transactivation reporter inhibitors, counter-screen for SRC2 inhibitor project, cell-based, luminescence, single concentration (AID 652007; in the data active = inhibition above about 36%); settings: cell-based VP16 transactivation luciferase reporter, at 8.9 µM, stronger effect = higher value
[6] = biological target: Nuclear receptor coactivator 2 (Homo sapiens) (UniProt Q15596); experiment: SRC2 coactivator transcriptional activity inhibitors, confirmation, cell-based, luminescence, HEK293, triplicate (AID 652008;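 active = mean inhibition above 46.5%, the solvent-only control mean plus 3 SD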;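 also: 0% = DMSO-treated cells and 100% = Gossypol at 36 µM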); settings: HEK293 GAL4-SRC2 luciferase reporter, at 8.9 µM, stronger effect = higher value
Chain of Nuclear receptor coactivator 2 (Homo sapiens) (Q15596 whole entry, looked up, the tested form may be a part): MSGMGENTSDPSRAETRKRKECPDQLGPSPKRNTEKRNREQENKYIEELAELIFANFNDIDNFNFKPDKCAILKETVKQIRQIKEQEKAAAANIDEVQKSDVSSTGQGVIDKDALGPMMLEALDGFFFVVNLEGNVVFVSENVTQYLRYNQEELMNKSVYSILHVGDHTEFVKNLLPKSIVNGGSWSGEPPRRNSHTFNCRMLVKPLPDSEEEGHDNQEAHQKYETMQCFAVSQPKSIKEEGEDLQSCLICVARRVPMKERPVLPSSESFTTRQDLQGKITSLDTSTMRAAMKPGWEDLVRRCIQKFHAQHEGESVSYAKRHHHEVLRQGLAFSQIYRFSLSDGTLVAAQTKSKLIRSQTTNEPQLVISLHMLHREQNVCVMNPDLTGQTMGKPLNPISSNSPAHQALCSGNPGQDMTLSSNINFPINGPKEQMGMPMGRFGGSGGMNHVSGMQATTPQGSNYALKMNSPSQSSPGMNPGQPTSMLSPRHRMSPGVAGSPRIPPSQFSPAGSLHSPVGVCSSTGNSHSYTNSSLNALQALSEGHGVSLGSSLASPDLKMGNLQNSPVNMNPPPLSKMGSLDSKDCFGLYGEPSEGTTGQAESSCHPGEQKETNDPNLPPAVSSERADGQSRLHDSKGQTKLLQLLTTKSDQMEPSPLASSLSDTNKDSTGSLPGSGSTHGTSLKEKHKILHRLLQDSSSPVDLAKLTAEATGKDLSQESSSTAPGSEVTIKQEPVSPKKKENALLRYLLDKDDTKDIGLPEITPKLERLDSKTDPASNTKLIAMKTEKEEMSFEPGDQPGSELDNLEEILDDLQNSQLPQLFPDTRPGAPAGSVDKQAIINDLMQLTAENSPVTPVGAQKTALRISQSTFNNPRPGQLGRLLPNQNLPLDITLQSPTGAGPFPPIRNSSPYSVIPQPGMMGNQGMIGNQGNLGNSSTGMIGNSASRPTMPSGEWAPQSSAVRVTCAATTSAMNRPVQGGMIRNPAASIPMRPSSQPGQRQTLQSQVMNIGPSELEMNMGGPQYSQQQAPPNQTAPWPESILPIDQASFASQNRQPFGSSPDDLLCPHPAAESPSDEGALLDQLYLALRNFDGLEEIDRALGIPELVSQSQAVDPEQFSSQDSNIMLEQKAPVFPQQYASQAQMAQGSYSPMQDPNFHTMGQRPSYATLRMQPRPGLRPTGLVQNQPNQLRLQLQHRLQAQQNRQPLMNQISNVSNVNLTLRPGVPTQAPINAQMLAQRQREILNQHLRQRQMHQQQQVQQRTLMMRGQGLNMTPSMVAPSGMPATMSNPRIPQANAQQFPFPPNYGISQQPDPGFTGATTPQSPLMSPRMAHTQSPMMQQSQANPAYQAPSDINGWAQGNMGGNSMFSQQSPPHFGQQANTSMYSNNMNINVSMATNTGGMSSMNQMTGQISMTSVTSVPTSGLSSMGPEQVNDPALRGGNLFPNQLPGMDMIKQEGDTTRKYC

Measured: inhibition

COc1ccc(-c2cc(=O)oc3cc(OC(=O)C4CCCCC4)c(Cl)cc23)cc1
inactive: [5] -4.78% | [6] 37.4%
active: [1] 59.4% | [2] 38.7% | [3] 56% | [4] 41.2%

CCc1nc(N)nc(N)c1-c1ccc(Cl)c([N+](=O)[O-])c1
active: [1] 56.7% | [3] 58.2%
inactive: [2] 24.9% | [4] 25% | [5] 28.1% | [6] 24.5%

CS(=O)(=O)N(CCC#N)Cc1ccc(/C=C2\C(=O)Nc3ccccc32)o1
active: [1] 55.2% | [2] 37.4% | [3] 52.9% | [4] 29.3%
inactive: [5] 4.75% | [6] 11.8%

c1ccc(CCc2nn3c(-c4ccncc4)nnc3s2)cc1
inactive: [5] 1.28%
active: [1] 68.4% | [2] 47.2% | [3] 57.3% | [4] 41.1% | [6] 50.8%

O=C(CC(Nc1ccc(Cl)cc1Cl)C(=O)O)c1ccccc1 (centres undefined)
inactive: [2] 18.1% | [3] -4.19% | [4] -13.2% | [5] 18.8%
active: [1] 52.3% | [6] 57.9%

CN(C)c1ccc(/C=C/c2nc3ccccc3s2)cc1
active: [5] 77.1% | [6] 84%
inactive: [1] 30.4% | [2] 28.4% | [3] 18.7% | [4] 12.9%

Cc1[nH]nc2ncc(C(=O)c3ccccc3O)cc12
active: [1] 73.3% | [2] 43.9% | [3] 68.7% | [4] 48.9% | [6] 50.4%
inactive: [5] -2.08%

Cc1cc(N2CCOCC2)c2c(N)c(Br)cc(C)c2n1
inactive: [5] -7.31%
active: [1] 71.8% | [2] 59% | [3] 76.3% | [4] 60.3% | [6] 54.8%

COc1ccc(CC(=O)Nc2cccc(-c3nnc(-c4ccccc4)o3)c2)cc1OC
active: [2] 32.9% | [4] 41.1% | [6] 68.5%
inactive: [1] 10.5% | [3] -12.5% | [5] 27.1%

Oc1ccc(N=Nc2ccc3c(c2)OCCO3)c2cccnc12
inactive: [1] 19.8% | [2] -38.3% | [3] 4.34% | [4] -39.5% | [5] -16.8% | [6] -7.52%

C=C1C(=O)[C@@]23[C@H](O)C[C@@H]4C(C)(C)CC[C@H](O)[C@@]4(C)[C@@H]2CC[C@@H]1[C@H]3O
inactive: [1] 28.5% | [3] -18% | [5] 33.9%
active: [2] 49.6% | [4] 46.2% | [6] 66.4%

O=S(=O)(Nc1cc(Sc2ncn[nH]2)c(O)c2ccccc12)c1ccccc1
inactive: [1] 12.9% | [2] 13.9% | [3] -20.2% | [4] 4.9% | [5] 16.2% | [6] 12.2%

CCC(=O)NC(c1ccc(C)cc1)c1ccc2cccnc2c1O (centres undefined)
active: [1] 55.7% | [2] 38.1% | [4] 53.4%
inactive: [3] 45.3% | [5] -3.42% | [6] 24.4%

COc1ccc(C(=O)C(CN2CCOCC2)c2ccccc2)cc1 (centres undefined)
inactive: [1] 1.7% | [2] 20.9% | [3] 0.8% | [4] 20.6% | [5] 6.4% | [6] 35%

CC(=O)Nc1nc(-c2ccc3c(c2)CC(C)N3C(=O)C2CC2)c(C)s1 (centres undefined)
active: [1] 72.6% | [2] 58.6% | [3] 50.6% | [4] 62.7%
inactive: [5] -4.55% | [6] 41.8%

O=C(CCl)N1N=C(c2ccco2)CC1c1ccco1 (centres undefined)
active: [1] 59.1% | [5] 36.6% | [6] 67.9%
inactive: [2] 12.5% | [3] 32.7% | [4] 4.7%

O=C(c1cncc(Br)c1)N1CCc2ccccc2C1
active: [1] 46.3% | [2] 33.3% | [4] 29.3%
inactive: [3] 46.3% | [5] 1.4% | [6] 15.9%

COC(=O)c1cccc2c1-c1ccccc1/C2=N/O
active: [1] 50.9%
inactive: [2] 24.4% | [3] 34.5% | [4] 25.2% | [5] 21.1% | [6] 42.4%

Nc1ccccc1Nc1cccc(C(F)(F)F)c1
inactive: [1] 25.9% | [2] 18.6% | [3] -6.37% | [4] 13.5% | [5] 6.37% | [6] 43.7%
